In PubChem BioAssay (Tox21):
Values joined by “and” are separate entries in the source; they are usually repeats but may differ in a detail not shown here. Equal entries are not always repeated. Inconclusive results are not listed. Active and inactive are the calls of the source. The call rests on the fitted dose curve; in most records, active means well fitted inhibition curve with a large enough effect in the signal ratio in the repeat runs (not every such curve was filed as active); inconclusive means weak or mixed curves, or effect the other way; inactive means no such curve, though single readings can be large or run the other way; the % refers to the signal ratio.

Molecular target: Vitamin D3 receptor (Homo sapiens) (UniProt P11473)
Sequence (P11473 whole entry, looked up): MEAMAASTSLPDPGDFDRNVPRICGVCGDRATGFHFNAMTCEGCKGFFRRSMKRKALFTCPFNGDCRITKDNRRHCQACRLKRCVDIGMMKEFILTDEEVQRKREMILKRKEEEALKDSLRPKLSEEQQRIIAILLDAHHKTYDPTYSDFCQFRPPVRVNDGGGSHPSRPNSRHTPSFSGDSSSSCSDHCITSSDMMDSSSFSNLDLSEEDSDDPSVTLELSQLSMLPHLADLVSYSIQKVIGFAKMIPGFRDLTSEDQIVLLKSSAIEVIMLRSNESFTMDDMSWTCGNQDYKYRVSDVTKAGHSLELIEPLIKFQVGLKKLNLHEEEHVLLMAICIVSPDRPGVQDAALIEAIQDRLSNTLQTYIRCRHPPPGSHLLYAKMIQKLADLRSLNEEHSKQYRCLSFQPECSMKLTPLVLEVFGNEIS
Assay: qHTS assay to identify small molecule antagonists of the vitamin D receptor (VDR) signaling pathway (AID 743223)
Settings: VDR-UAS-bla HEK293T, beta-lactamase FRET ratio, 16 h; series mostly up to 61 µM; activity change, negative = inhibition: at the top concentration
Text: U.S. Tox21 Program National Center for Advancing Translational Sciences [NCATS] NIH Chemical Genomics Center [NCGC] U.S. Environmental Protection Agency [EPA] National Institutes of Environmental Health Sciences [NIEHS] National Toxicology Program [NTP] U.S. Food and Drug Administration [FDA] Tox21 Assay Overview: The vitamin D receptor (VDR), a member of nuclear hormone receptor superfamily, plays a critical role in calcium homeostasis and bone metabolism. It is also involved in cell differentiation and growth, and thrombogenicity.
Tox21 Assay Protocol Summary: VDR-bla cells were dispensed at 2,000 cells/5 uL of assay medium per well into black wall/clear-bottom 1536-well plates using a Multidrop Combi (Thermo Fisher Scientific, Waltham, MA) dispenser. After the assay plates were incubated at a 37C and 5% CO2 for 4 h, 23 nL of compounds dissolved in DMSO, positive controls or DMSO only was transferred to the assay plate by a Pintool station (Kalypsys, San Diego, CA), followed by addition of 1 uL of 1alpha, 25-Dihydroxy Vitamin D3 (3 nM, final concentration in the wells) using a Bioraptr Flying Reagent Dispenser (FRD) workstation (Beckman Coulter, Indianapolis, IN). The plates were incubated at 37C and 5% CO2 for 16 h, and then 1 uL of LiveBLAzerTM B/G FRET substrate was added using a Bioraptr FRD. The plates were incubated at room temperature for 2 h and fluorescence intensity was measured by an Envision plate reader (PerkinElmer, Shelton, CT).
On the % scale 0 is the no-effect control and ±100 the full control effect; potency means the concentration at half of the fitted maximal effect.

SMILES | activity change, negative = inhibition | Potency
C=CC(=O)OCCCCCCCC | 6.22% (inactive) | 
COc1ccc(Cc2cnc(N)nc2N)cc1OC | -12.9% (inactive) | 
OCCN1CCNCC1 | -8.89% (inactive) | 
Cc1scc2c1N(C(=O)CN1CCN(C)CC1)c1ccccc1NC2=O | 2.87% (inactive) | 
CCCN[C@H]1CCc2nc(N)sc2C1 |  | inactive
CC1COc2c(N3CCN(C)CC3)c(F)cc3c(=O)c(C(=O)O)cn1c23 (stereo not given) | 5.77% (inactive) | 
CC(=O)OCCOCCOCCOC(C)=O |  | inactive
C=CS(=O)(=O)O | 1.41% [at 78.8 µM] (inactive) | 
Nc1cc(Cl)c(-c2cc(Cl)c(N)cc2Cl)cc1Cl |  | 54.9 µM (active)
Cc1cccc(O)c1C | 3.47% (inactive) | 
CCC[C@H](N[C@@H](C)C(=O)N1[C@H](C(=O)O)C[C@@H]2CCCC[C@@H]21)C(=O)OCC | 2.18% (inactive) | 
CC(C)CCOC(=O)c1ccc(N(C)C)cc1 | -0.442% (inactive) | 
CC(=O)N[C@@H](CS)C(=O)O |  | inactive
CCCNC(C)C(=O)Nc1ccccc1C (stereo not given) | -5.11% (inactive) | 
c1ccc2cc3c(ccc4ccccc43)cc2c1 |  | inactive
CCC(=O)/C=C/C1C(C)=CCCC1(C)C (stereo not given) |  | inactive
CC(=O)O[C@]1(C(C)=O)CC[C@H]2[C@@H]3C[C@H](C)C4=CC(=O)CC[C@]4(C)[C@H]3CC[C@@]21C | -0.616% (inactive) | 
CCOc1ccccc1C(N)=O |  | inactive
C1COC(NC(C2CC2)C2CC2)=N1 | 1.45% (inactive) | 
CCCCCCCCCCCCCC[P+](CCCC)(CCCC)CCCC |  | 19.4 µM (active) and 24.5 µM (active)

SMILES | activity change, negative = inhibition | Potency
CCCCC(CC)COC(=O)CC(C(=O)OCC(CC)CCCC)S(=O)(=O)O (stereo not given) |  | inactive
Nc1cc(S(=O)(=O)O)cc2cc(S(=O)(=O)O)cc(O)c12 |  | inactive
C=C(C)C(=O)O | 12.5% [at 78.8 µM] (inactive) | 
COc1nc(C)nc(Cl)c1NC1=NCCN1 | -19% (inactive) | 
CC(C)CCOCc1ccccc1 | -0.314% (inactive) | 
CC(=O)C1=C(C)[C@@H]2C[C@@]3(C1)[C@H](C)CC[C@H]3C2(C)C |  | inactive
C/C=C/c1ccc(OCC)c(O)c1 | 1.2% (inactive) | 
Cc1cccc2n[nH]nc12 |  | inactive
CC(=O)OCC1=C(C(=O)O)N2C(=O)[C@@H](NC(=O)Cc3cccs3)[C@H]2SC1 | 1.94% (inactive) | 
Nc1nc2ccccc2[nH]1 |  | inactive
C#CC(C)(CC)OC(=O)c1ccccc1C(=O)O (stereo not given) | -7.58% (inactive) | 
CCCOC(=O)c1cc(O)c(O)c(O)c1 |  | inactive
c1cnc2cc3c(cc2n1)C1CNCC3C1 | -8.58% (inactive) | 
NC(Cc1ccc(Cl)cc1)C(=O)O (stereo not given) | -2.76% [at 0.628 µM] (inactive) | 
CCC(CO)(CO)COCC(CC)(CO)CO | 8.91% (inactive) | 
COC(c1ccccc1)(c1ccccc1)[C@H](Oc1nc(C)cc(C)n1)C(=O)O | 1.07% (inactive) | 
Cc1ccc(S(=O)(=O)Oc2ccc(N=Nc3ccc(-c4ccc(N=Nc5c(O)ccc6cc(S(=O)(=O)O)cc(S(=O)(=O)O)c56)c(C)c4)cc3C)cc2)cc1 | 3.32% (inactive) | 
O=C(Cl)c1cccc(C(=O)Cl)c1 |  | inactive
COc1ccc(COC(C)=O)cc1 | 2% (inactive) | 
NNCCc1ccccc1 |  | inactive
